Whole data set: some 33,000 sequences, median “e-score” near -0.053, cut for the highest 2% near 0.38. For the sample, the highest values were picked, then their nearest neighbours and some sequences at random.

This assay concerns the target T1, SIX1 homeodomain (reference allele) (human, UniProt Q15475 108-198).
T1 sequence: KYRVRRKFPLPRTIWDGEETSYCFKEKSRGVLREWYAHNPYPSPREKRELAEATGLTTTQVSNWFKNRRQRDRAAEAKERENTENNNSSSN
In words: universal protein binding microarray; Universal all-10-mer PBM (8x60K, AMADID 030236), 300 nM GST-tagged protein, Alexa Fluor 488 anti-GST; buffer, salt, pH and temperature not stated (as in Berger); high values mean tight binding. The settings on record: protein: ivt; tags: N-terminal GST; dsDNA, one strand shown. In a few lines:
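Homeodomains fused to GST were made by in vitro transcription/translation and measured by anti-GST western blot with a recombinant GST standard curve. At 300 nM final concentration, they were applied in duplicate to universal 'all 10-mer' protein binding microarrays (8×60K format).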
On to AACCATAT, for which the binding signal stood at 0.303 ± 0.013 E-score.

Regarding TAGATATA, the binding signal stood at 0.323 ± 0.076 E-score.

Regarding AAGGATAT, the binding signal was found to be 0.365 ± 0.0541 E-score.

For CAAGATAC, the binding signal turned out to be 0.349 ± 0.0341 E-score.

AATATCTG: the binding signal was determined as 0.188 ± 0.0693 E-score.

With GATACCAC, the binding signal amounted to 0.462 ± 0.0103 E-score.

On to TATTATGA, for which the binding signal came out at 0.207 ± 0.134 E-score.

For ATCGCTCA, the binding signal was 0.192 ± 0.00955 E-score.

For CATATCTA, the binding signal is 0.322 ± 0.0223 E-score.

On to CGCGTATC, for which the binding signal came out at 0.424 ± 0.00815 E-score.

With AATACCCT, the binding signal came out at 0.384 ± 0.0168 E-score.

Consider GGGGATAC, for which the binding signal was 0.44 ± 0.0287 E-score.

On to AGTTATCC, for which the binding signal was 0.295 ± 0.00593 E-score.

Consider ATGTATCC, for which the binding signal was determined as 0.407 ± 0.00354 E-score.

As to ATATGCGG, the binding signal is 0.274 ± 0.0261 E-score.

On to AGGATAGG, for which the binding signal worked out at 0.306 ± 0.0312 E-score.

For the sequence ATCGCTGA, the binding signal was 0.226 ± 0.0497 E-score.

Turning to GGATAGCA, the binding signal was determined as 0.241 ± 0.00553 E-score.

On to AATATGGA, for which the binding signal came out at 0.158 ± 0.0544 E-score.

For the sequence ATACCCGC, the binding signal was 0.3787 ± 0.00251 E-score.

For CAGATATG, the binding signal was 0.315 ± 0.0384 E-score.

For the sequence CCGGAGAC, the binding signal was found to be 0.184 ± 0.00939 E-score.

Regarding CCTATACG, the binding signal came out at 0.153 ± 0.0436 E-score.

On to GCGGTATA, for which the binding signal is 0.3752 ± 0.00298 E-score.

For CACCCCAC, the binding signal is 0.263 ± 0.128 E-score.

For the sequence AGTAGATC, the binding signal was determined as 0.321 ± 0.0238 E-score.

For the sequence ACGGATCT, the binding signal was determined as 0.324 ± 0.0553 E-score.

With GAATACGA, the binding signal worked out at 0.24 ± 0.0047 E-score.

In the case of CGTACACC, the binding signal was 0.205 ± 0.0267 E-score.

In the case of ATGGCATC, the binding signal turned out to be 0.155 ± 0.0404 E-score.

As to GACACGTA, the binding signal was determined as 0.211 ± 0.0335 E-score.

For the sequence AACGATCC, the binding signal worked out at 0.333 ± 0.0104 E-score.

For the sequence GCTATCCA, the binding signal was 0.204 ± 0.0406 E-score.

Turning to TGACACCA, the binding signal was 0.466 ± 0.0154 E-score.

With TATCGAGA, the binding signal is 0.293 ± 0.0133 E-score.

ACGGGATC: the binding signal turned out to be 0.342 ± 0.0556 E-score.

Turning to ATCCGAAC, the binding signal was found to be 0.278 ± 0.0321 E-score.

Take ATATGATA: the binding signal was found to be 0.443 ± 0.0314 E-score.

For AATATCCA, the binding signal is 0.2955 ± 0.00224 E-score.

Take ATACTGGG: the binding signal was 0.225 ± 0.0379 E-score.

Consider ATCGGTTG, for which the binding signal was found to be 0.238 ± 0.008 E-score.

As to GATTACGC, the binding signal was 0.225 ± 0.0112 E-score.

In the case of CCGGTATA, the binding signal was 0.343 ± 0.0129 E-score.

Regarding ATATGACG, the binding signal came out at 0.227 ± 0.0466 E-score.

Regarding GATCGTTA, the binding signal came to 0.198 ± 0.00351 E-score.

Consider GATACCGA, for which the binding signal is 0.4164 ± 0.00268 E-score.

Turning to ATACAATG, the binding signal was found to be 0.248 ± 0.00431 E-score.

With AGTGGGAT, the binding signal is 0.333 ± 0.0228 E-score.

Take ATCTACTG: the binding signal came to 0.22 ± 0.0235 E-score.

For GATCCGCA, the binding signal worked out at 0.411 ± 0.0362 E-score.

On to ACCAGTAT, for which the binding signal came to 0.24 ± 0.0167 E-score.

Consider ATCAGTCA, for which the binding signal came to 0.2227 ± 0.00177 E-score.

Consider ATGCCAGG, for which the binding signal worked out at 0.161 ± 0.00747 E-score.

Consider ATCACTGA, for which the binding signal was 0.243 ± 0.0373 E-score.

As for AACAGTAT, the binding signal is 0.196 ± 0.107 E-score.

Turning to CTCAAGGA, the binding signal was 0.164 ± 0.0491 E-score.

ACCCGTAT: the binding signal is 0.391 ± 0.00477 E-score.

Regarding TACCAGTA, the binding signal was determined as 0.201 ± 0.0209 E-score.

Turning to ATGGAGGA, the binding signal stood at 0.155 ± 0.0279 E-score.

Regarding TATACCGA, the binding signal stood at 0.339 ± 0.026 E-score.

For ACGTATCT, the binding signal worked out at 0.339 ± 0.0607 E-score.

Turning to AATCCGCA, the binding signal is 0.204 ± 0.0414 E-score.

With ATATTATG, the binding signal came to 0.299 ± 0.0542 E-score.

For GAGTATAA, the binding signal is 0.179 ± 0.136 E-score.

As to GAGTTATC, the binding signal was 0.248 ± 0.0177 E-score.

On to AGGATCCG, for which the binding signal came out at 0.308 ± 0.0272 E-score.

In the case of AGATATGG, the binding signal turned out to be 0.335 ± 0.0142 E-score.

For the sequence CTTAGATA, the binding signal came to 0.19 ± 0.0471 E-score.

With CCGCGATC, the binding signal was 0.354 ± 0.0349 E-score.

Take AGTAGTAT: the binding signal is 0.349 ± 0.0523 E-score.

For ATCACGAC, the binding signal was 0.18 ± 0.0119 E-score.

On to ATTATATA, for which the binding signal was determined as 0.254 ± 0.0255 E-score.

On to CTCAGATC, for which the binding signal was 0.27 ± 0.00864 E-score.

For CCATCTGA, the binding signal was determined as 0.259 ± 0.0253 E-score.

With AAGATATT, the binding signal came to 0.214 ± 0.124 E-score.

As to CCCCATCG, the binding signal was determined as 0.152 ± 0.0278 E-score.

CCGATACC: the binding signal amounted to 0.478 ± 0.00955 E-score.

For TGGTGACA, the binding signal amounted to 0.156 ± 0.0327 E-score.

Take CATACTCA: the binding signal is 0.152 ± 0.0301 E-score.

Consider GGATAACC, for which the binding signal is 0.297 ± 0.00525 E-score.

As for ATATCACC, the binding signal was determined as 0.463 ± 0.0204 E-score.

As for ATTAATCG, the binding signal came to 0.16 ± 0.0622 E-score.

Take CCCGATAC: the binding signal was found to be 0.438 ± 0.0253 E-score.

With AAACCCAT, the binding signal stood at 0.169 ± 0.00646 E-score.

Regarding ATACTTAA, the binding signal was determined as 0.19 ± 0.132 E-score.

As for GAGGATAC, the binding signal was 0.403 ± 0.0104 E-score.

For CTCTACAC, the binding signal was found to be 0.163 ± 0.00511 E-score.

For the sequence ATAGATAT, the binding signal came out at 0.389 ± 0.0559 E-score.

(Values after paper PMC10668032, “Altered binding affinity of SIX1-Q177R correlates with enhanced WNT5A and WNT pathway effector expression in Wilms tumor”.)
